A short description of experiment [1]: qHTS assay for small molecule agonists of the antioxidant response element (ARE) signaling pathway (AID 651741; active = well fitted activation curve with a large enough effect in the signal ratio; the % refers to the signal ratio; also: potency is read from the fitted curve at half-maximal effect; as to activation: % of control where 0% means no effect). Summed up:
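CellSensor ARE-bla HepG2 cells (2,000/well) carrying ARE-driven beta-lactamase, exposed 16 h at 37 C. LiveBLAzer B/G FRET substrate added for 2 h at room temperature; fluorescence intensity read.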
(In general: Quantitative high-throughput screening tests each substance at several concentrations.)

The nature of experiment [2]: qHTS assay for small molecule activators of the p53 signaling pathway (AID 651743; active = well fitted activation curve with a large enough effect in the signal ratio, not every such curve was filed as active; the % refers to the signal ratio; also: series mostly up to about 92 µM; % of control where 0% means no effect). The following applies: HCT-116 p53RE-bla, beta-lactamase FRET ratio, 16 h; activation: hits give high values. In short, it runs like this: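 p53RE-bla HCT-116 cells carrying a beta-lactamase reporter under p53 response elements were exposed to compounds for 16 hours at 37 C. Reporter activity read as fluorescence after 2 hours at room temperature with LiveBLAzer B/G FRET substrate.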

Experiment [3] can be described thus: qHTS assay for small molecule activators of the nuclear factor-kappa B (NF-kB) signaling pathway (AID 651749; active = well fitted activation curve with a large enough effect in the signal ratio; the % refers to the signal ratio; also: series mostly up to about 77 µM; % of control where 0% means no effect). The following applies: NF-kB-bla ME-180 cells, beta-lactamase FRET ratio, 16 h; hits give high values. In short, it runs like this: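 NF-kB-bla ME-180 cells carrying a beta-lactamase reporter under an NF-kB response element, 2,000 cells/well, exposed to compound for 16 hr at 37C; FRET-based beta-lactamase fluorescence read-out of pathway activation.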

Experiment [4] is described as follows: qHTS assay for environmental chemicals that activate the Aryl hydrocarbon Receptor (AhR) signaling pathway (AID 651777). Also: % of control where 0% means no effect; nearly all actives have a fitted effect of over 15% in size. The conditions noted are these: 1A2-DRE human hepatoma cells, luciferase, 24 h; activation: hits give high values. Summed up: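 Following a 24 hr incubation with test chemicals at 37 C and 5% CO2, 1A2-DRE human hepatoma cells received One-Glo reagent; after 30 min at room temperature, luciferase output reflected CYP1A2 induction via AhR.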

In experiment [5] the target is Peroxisome proliferator-activated receptor alpha (Homo sapiens) (UniProt Q07869). The experiment is described as follows: qHTS assay for small molecule agonists of the peroxisome proliferator-activated receptor alpha (PPARalpha) signaling pathway (AID 651778). Also: % of control where 0% means no effect. The following applies: PathHunter PPARalpha complementation, chemiluminescence, 6 h; hits give high values. In short, it runs like this: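 Enzyme-fragment complementation assay in which ligand-bound PPARalpha translocates and forms an active enzyme that generates chemiluminescence. Cells were plated overnight, exposed to compound for 6 hr at 37 C, and then given detection reagent for 60 min at room temperature.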

For experiment [6], the target named is Nuclear receptor ROR-gamma (Homo sapiens) (UniProt P51449). Briefly: qHTS assay for small molecule antagonists of the retinoid-related orphan receptor gamma (ROR-gamma) signaling pathway (AID 651802). Also: nearly all actives have a fitted effect of over 60% in size. Also: potency is read from the fitted curve at half-maximal effect. In short, it runs like this:
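CHO, TET-inducible ROR + RORE-LUC reporter, 1536-well qHTS. Compound pinned, doxycycline added, 16hr 37C/5% CO2. ONE-Glo, 30 min RT, luminescence; signal drop scored as antagonism.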

The nature of experiment [7]: qHTS assay for small molecule disruptors of the mitochondrial membrane potential - 1 hr assay (AID 651754; calls by dose curve; also: nearly all actives have a fitted effect of over 35% in size; also: potency is read from the fitted curve at half-maximal effect). Summed up:
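HepG2, 2,000 cells/well, overnight attachment; cpd or DMSO 1 hr, 37C/5% CO2; Mito-MPS dye 30 min, 37C; fluorescence monomer (490/535) and aggregate (540/590).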

Experiment [8] in a line: qHTS assay for small molecule disruptors of the mitochondrial membrane potential - 5 hr assay (AID 651755; calls by dose curve; also: % is scaled to controls: 0 for no effect and ±100 for the full control effect; nearly all actives have a fitted effect of over 40% in size). Summed up: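 HepG2 cells (2,000/well), attached overnight, exposed to compound 5 hr at 37C, then Mito-MPS dye 30 min. Fluorescence read for monomers (490/535 nm) and aggregates (540/590 nm).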
Experiment [9] is described as follows: qHTS assay to identify small molecules that stimulate interleukin-8 (IL-8) secretion (AID 651758; active = well fitted activation curve with a large enough effect in the signal ratio; the % refers to the signal ratio; also: 0% is about no effect). Summed up: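 THP-1 cells (2000/well) exposed to compound 16 h at 37 C; secreted IL-8 then detected by HTRF with cryptate- and XL665-labelled anti-IL-8 antibody pair after 1-3 h at room temperature.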
A short description of experiment [10]: qHTS for compounds that reverse cellular toxicity of Amyloid beta (A-beta) peptide in yeast: LOPAC Validation Assay (AID 720559).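 Also: plate controls were DMSO for no effect and equimolar ferric chloride plus clioquinol rescue for full effect.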 In short, it runs like this: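 Here, A-beta-toxic yeast grow with test compounds at 30 C for 48 hr before optical density at 600 nm is recorded; data are normalized against DMSO and the FeCl3-clioquinol control.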
Experiment [11] in a line: qHTS for Activators of Parkin Expression: LOPAC Validation Assay (NLuc Reporter) (AID 720572;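 also: 0% = DMSO and 100% = positive control compound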). Summed up:
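Neuronal cells with a Parkin promoter-driven FLuc/NLuc coincidence reporter were treated 24 h at 37 C in 7-point dose response (LOPAC). NLuc luminescence read after FLuc; signals normalized to DMSO and positive control (100%).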

The target in experiment [12] is Tyrosine-protein kinase Yes (Homo sapiens) (UniProt P07947). Briefly: qHTS for small molecule inhibitors of Yes1 kinase: Primary Screen (AID 686947). Also: potency is read from the fitted curve at half-maximal effect; nearly all actives have a fitted effect of over 60% in size. In short, it runs like this: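 Yes1 (4 nM) preincubated 20 min with compound, then 60 min room-temperature reaction with 0.1 mM ATP and 0.3 mg/mL poly(E4Y) in pH 7.5 Tris, 10 mM MgCl2. ADP measured by ADP-Glo luminescence, normalised to enzyme/no-enzyme controls.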

A short description of experiment [13]: qHTS for small molecule inhibitors of Yes1 kinase: Counter Assay (AID 686950).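 Also: no kinase present so only ADP-Glo detection of a fixed ADP amount is tested; luminescence from ADP-Glo reporting ADP in a fixed ATP and ADP mixture; series mostly up to about 77 µM; 0% = DMSO wells with ATP plus ADP and -100% = ATP-only wells without ADP.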 In short, it runs like this: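 Enzyme-free detection counter-screen: compounds preincubated 20 min in buffer, then 0.08 mM ATP plus 0.02 mM ADP added for 60 min at room temperature; ADP-Glo luminescence. Buffer 50 mM Tris pH 7.5, 10 mM MgCl2, 150 mM NaCl; normalized to ATP+ADP and ATP-only controls.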

Experiment [14] can be described thus: qHTS for Inhibitors of Ubiquitin-specific Protease USP2a Using CHOP2 as the Reporter: K633 Counterscreen (AID 652168). Also: series mostly up to about 57 µM; % of control where 0% means no effect. In short, it runs like this:
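Cell-free interference counterscreen without USP2a: compounds pinned into enzyme-free buffer (20 mM Tris pH 8, 2 mM beta-mercaptoethanol, 0.05% Chaps), then DiUb K48-4IQF substrate added (100 nM stock); fluorescence read kinetically, Ex 525/Em 598.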

Experiment [15] in a line: qHTS for Inhibitors of Ubiquitin-specific Protease USP2a Using CHOP2 as the Reporter: Cytotox Assay (AID 652170).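 Also: series mostly up to about 46 µM; plate controls were DMSO-treated cells for no effect and wells without cells for full effect; nearly all actives have a fitted effect of over 70% in size.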 Summed up:
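HCT116 human colon cancer cells, 600 per well in DMEM with 10% FBS, exposed to compounds for 72 hr at 37 deg C. ATP measured by CellTiter-Glo luminescence, normalized to DMSO cells and no-cell background.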

In experiment [16] the target is Ubiquitin carboxyl-terminal hydrolase 2 (Homo sapiens) (UniProt O75604). Briefly: qHTS for Inhibitors of Ubiquitin-specific Protease USP2a Using CHOP2 as the Reporter: K484 Substrate (AID 652173).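 Also: cleavage of internally quenched K48 di-ubiquitin substrate measured as rising fluorescence over time; nearly all actives have a fitted effect of over 70% in size.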 In short, it runs like this: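 USP2 (dispensed at 5 nM) was pinned with compounds, then DiUb K48 internally quenched fluorescent substrate (dispensed at 100 nM) was added. The buffer was 20 mM Tris pH 8, 2 mM beta-mercaptoethanol and 0.05% CHAPS. Cleavage was read kinetically as rising fluorescence, Ex 525/Em 598.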

Values joined by “and” are separate entries in the source; they are usually repeats but may differ in a detail not shown here. Equal values may be shown once. A number with no mark means an inactive call. Results filed as inconclusive are left out. Active and inactive are the calls of the source. Unless noted, calls follow the shape of the dose curve; as a rule, active = well fitted curve in the direction sought with a large enough effect; inconclusive = small, poorly fitted or top-dose-only effect, or another doubt; inactive = no such curve, though single readings can be large; an effect the other way counts as inactive or inconclusive.

Chain of Nuclear receptor ROR-gamma (Homo sapiens) (P51449 whole entry, looked up): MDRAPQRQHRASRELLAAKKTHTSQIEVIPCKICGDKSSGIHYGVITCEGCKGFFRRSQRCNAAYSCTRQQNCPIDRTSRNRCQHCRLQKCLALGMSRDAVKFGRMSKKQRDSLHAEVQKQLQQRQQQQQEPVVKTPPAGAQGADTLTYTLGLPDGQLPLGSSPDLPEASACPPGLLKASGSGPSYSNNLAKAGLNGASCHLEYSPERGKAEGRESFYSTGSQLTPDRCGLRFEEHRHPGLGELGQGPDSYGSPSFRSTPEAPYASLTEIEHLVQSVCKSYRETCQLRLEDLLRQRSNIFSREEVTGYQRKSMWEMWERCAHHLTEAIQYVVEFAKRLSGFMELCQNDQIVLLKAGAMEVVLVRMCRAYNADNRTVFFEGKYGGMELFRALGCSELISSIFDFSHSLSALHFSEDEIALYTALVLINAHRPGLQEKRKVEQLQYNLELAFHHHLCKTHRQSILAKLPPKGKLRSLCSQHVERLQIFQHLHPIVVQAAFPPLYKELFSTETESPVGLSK
Chain of Peroxisome proliferator-activated receptor alpha (Homo sapiens) (Q07869 whole entry, looked up, the tested form may be a part): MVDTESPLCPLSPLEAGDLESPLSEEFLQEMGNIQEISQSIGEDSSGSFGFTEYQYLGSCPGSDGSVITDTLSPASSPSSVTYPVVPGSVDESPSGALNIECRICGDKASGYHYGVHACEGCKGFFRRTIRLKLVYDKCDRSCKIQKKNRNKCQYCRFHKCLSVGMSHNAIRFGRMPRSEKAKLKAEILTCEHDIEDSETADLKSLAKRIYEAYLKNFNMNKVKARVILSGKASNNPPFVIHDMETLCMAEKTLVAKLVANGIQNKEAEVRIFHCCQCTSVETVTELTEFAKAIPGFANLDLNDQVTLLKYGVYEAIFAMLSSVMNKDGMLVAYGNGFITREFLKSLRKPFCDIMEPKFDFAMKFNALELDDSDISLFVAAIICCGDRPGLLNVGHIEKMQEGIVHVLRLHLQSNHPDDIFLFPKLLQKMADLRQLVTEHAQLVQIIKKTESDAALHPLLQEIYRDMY
Chain of Ubiquitin carboxyl-terminal hydrolase 2 (Homo sapiens) (O75604 whole entry, looked up): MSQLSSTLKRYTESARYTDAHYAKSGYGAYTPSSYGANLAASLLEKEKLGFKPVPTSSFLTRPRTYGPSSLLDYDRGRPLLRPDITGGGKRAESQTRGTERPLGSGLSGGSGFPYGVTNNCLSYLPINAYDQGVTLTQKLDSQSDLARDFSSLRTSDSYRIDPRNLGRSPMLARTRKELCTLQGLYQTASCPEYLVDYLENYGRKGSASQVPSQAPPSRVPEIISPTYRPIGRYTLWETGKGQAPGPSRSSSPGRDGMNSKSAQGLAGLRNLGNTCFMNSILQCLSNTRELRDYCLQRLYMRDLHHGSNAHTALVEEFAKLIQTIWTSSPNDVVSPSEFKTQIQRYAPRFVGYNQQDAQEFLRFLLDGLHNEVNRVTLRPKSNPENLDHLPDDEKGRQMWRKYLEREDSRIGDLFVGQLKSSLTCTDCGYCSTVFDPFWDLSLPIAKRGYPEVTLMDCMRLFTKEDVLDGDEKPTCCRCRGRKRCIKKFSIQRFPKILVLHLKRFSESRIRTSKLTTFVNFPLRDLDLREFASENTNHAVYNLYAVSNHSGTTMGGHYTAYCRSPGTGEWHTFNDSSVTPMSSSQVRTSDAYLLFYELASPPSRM
Chain of Tyrosine-protein kinase Yes (Homo sapiens) (P07947 whole entry, looked up): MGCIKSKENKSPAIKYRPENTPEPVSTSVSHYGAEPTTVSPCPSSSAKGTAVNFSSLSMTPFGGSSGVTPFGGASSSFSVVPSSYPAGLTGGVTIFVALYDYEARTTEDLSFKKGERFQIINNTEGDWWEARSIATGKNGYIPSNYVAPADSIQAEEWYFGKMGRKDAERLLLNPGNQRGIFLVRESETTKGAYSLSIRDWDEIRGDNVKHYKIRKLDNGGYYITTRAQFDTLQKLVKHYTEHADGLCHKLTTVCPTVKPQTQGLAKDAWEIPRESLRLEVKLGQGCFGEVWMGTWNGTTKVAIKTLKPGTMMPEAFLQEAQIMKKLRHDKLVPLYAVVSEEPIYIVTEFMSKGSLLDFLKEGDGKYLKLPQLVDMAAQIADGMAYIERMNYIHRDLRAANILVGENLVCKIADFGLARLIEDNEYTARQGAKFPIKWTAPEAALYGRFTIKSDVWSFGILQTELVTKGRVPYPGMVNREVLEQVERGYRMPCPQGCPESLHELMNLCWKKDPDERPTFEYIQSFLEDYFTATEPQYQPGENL

Regarding `CN1C(=O)c2ccccc2C1=O`, the Potency result in experiment [1] was “inactive”. Also, the activation was 8.47% in experiment [2], 0.745% in experiment [3] and 1.05% in experiment [4]. Also, the max response in experiment [5] is -1.08%.

As for `COc1cc(C=O)ccc1O`, the activation in [2] was -5.16% and -4.75%; in [3], -1.8% and -1.55%; in [4], 2.04% and 0.0367%. Besides, the max response in experiment [5] was -1.16% and -2.1%. Also, in experiment [6], the Potency result was “inactive”.

In the case of `Brc1ccccc1-c1ccccc1`, the Potency result in [1], in [7] and in experiment [8] was “inactive” each time. For the same compound, the figures for the activation in experiment [2] and in [3] were 0.157% and -0.27%, respectively. Also, in experiment [9], the call was inactive. In addition, the max response in experiment [5] was -0.0593%.

Regarding `CC(C)(C)c1ccc(O)c(O)c1`, the Potency is 37.6 µM (active) and 48.6 µM (active) in experiment [1]; 37.6 µM (active) in [7]; 59.6 µM (active) in experiment [6]. Also, the activation was 2.58% and -2.7% in [2]; -0.887% and -1.66% in [3]; 7.39% and 2.07% in [4]. Moreover, the max response in [5] is 11.7% and 0.802%.

For the compound `Cc1ncc(CO)c(CO)c1O`, the Potency result in [1] was “inactive”. Moreover, the activation in experiment [4] is -1.88%. The max response in experiment [5] was -1.89%.

In the case of `CCCC(=O)c1cc(O)c(O)cc1O`, the activation was -5.77% in experiment [2], 0.282% in experiment [3] and -2.11% in experiment [4]. For the same compound, the Potency entry in [8] and in [6] was “inactive” in each case. The max response in experiment [5] is -3.73%.

Take `Nc1ncnc2n[nH]c(Nc3ccc(F)cc3)c12`: the call in experiment [10] and in experiment [11] was inactive.

Take `CN(C)c1cc2c(Nc3ccc4c(cnn4Cc4ccccc4)c3)ncnc2cn1`: the Potency in [12] was 0.207 µM (active). The outcome in experiment [13] and in [10] was inactive.

For `Oc1ccccc1`, the activation in [2] was -2.44% and -1.24% and 0.0138%; in [4], -1.73% and 0.212% and 0.333%. Moreover, in [5], the max response is -1.31% and -1.33% and -1.91%. In addition, the Potency result in [6] was “inactive”.

`Cn1cnc2c(NCc3ccccc3)nc(NCCO)nc21`: the outcome in experiment [10] and in experiment [11] was inactive.

In the case of `CC(C)N(CCC(=O)c1ccc2ccccc2c1)Cc1ccccc1`, the outcome in experiment [10] and in experiment [11] was inactive.

For `CCN(CC)CCOc1ccc(/C(=C(\Cl)c2ccccc2)c2ccccc2)cc1`, in [4], the activation was -0.728%. Also, the max response in experiment [5] is 11.1%.

Consider `Cc1nn(-c2ccccc2)c(C)c1/C=N/N1CCN(Cc2ccccc2)CC1`, for which the compound was classed as inactive in experiment [10] and in [11].

In the case of `COC(=O)C1=CO[C@@H](O)[C@@H]2C(CO)=CC[C@H]12`, the call in experiment [10] and in experiment [11] was inactive.

In the case of `C[N+](C)(C)CCO`, the call in experiment [10] and in experiment [11] was inactive.

With `O=C1NC(c2cccc([N+](=O)[O-])c2)=CCN1c1ccccc1O`, the compound was called inactive in experiment [10] and in experiment [11].

In the case of `O=C(Oc1ccccc1)c1cccc(C(=O)Oc2ccccc2)c1`, the max response in experiment [5] is 4.8%.

In the case of `CN1CCC(Nc2ncc3ncnc(Nc4ccc(F)c(Cl)c4)c3n2)CC1`, the Potency in [12] was 3.45 µM (active). For the same compound, the result in experiment [13] was inactive.

Regarding `CC(=O)Nc1ccc(S(=O)(=O)Nc2cc(C)on2)cc1`, the outcome in [14], in experiment [15] and in experiment [16] was inactive.

Turning to `O=C(Nc1ccc(Cl)cc1)Nc1ccc(Cl)c(Cl)c1`, in experiment [3], the activation was 6.88%. The max response in [5] is -0.555%.

Take `COc1ccccc1N1CCN(CCN2C(=O)CC3(CCCC3)CC2=O)CC1`: the result in experiment [10] and in experiment [11] was inactive.

Consider `Brc1ccc([C@H]2CN3CCSC3=N2)cc1`, for which the outcome in experiment [10] and in [11] was inactive.

With `CCCCCCCCCCCC[N+](C)(C)Cc1ccccc1`, the activation was 3.11% in experiment [3] and -1.52% in experiment [4]. The max response in [5] was 8.99%.

Consider `NC(N)=NCCCCN=C(N)N`, for which the compound was called inactive in experiment [10] and in experiment [11].

For `N[C@@H](Cn1ccc(=O)c(O)c1)C(=O)O`, the compound was called inactive in experiment [10] and in experiment [11].

Regarding `COc1cccc2c1[C@@H]1CN(CCCCn3c(=O)[nH]c4c(sc5ncc(-c6ccccc6)nc54)c3=O)C[C@@H]1CO2`, the compound was classed as inactive in experiment [10] and in [11].

For `O=[N+]([O-])c1ccc(-c2nc(-c3ccc(F)cc3)c(-c3ccncc3)[nH]2)cc1`, the compound was classed as inactive in experiment [10] and in [11].

With `O=C1NC(=O)/C(=C/c2ccc3c(c2)OC(F)(F)O3)S1`, the result in experiment [10] and in experiment [11] was inactive.

For the compound `Clc1ccc2c(c1)N=C(N1CCNCC1)c1ccccc1N2`, the compound was called inactive in [10] and in [11].

In the case of `CCCCCCCCCCCCCCCC[n+]1ccccc1`, the values for the activation in [2] and in experiment [4] were 2.82% and 5.1%, respectively. Besides, the Potency entry in [7] and in experiment [8] was “inactive” each time. For the same compound, in experiment [5], the max response is 1.85%.

Values taken from PubChem BioAssay (NCATS).
